PubChem BioAssay AID1159580 (chemical genetic matrix, 2015)
About 2,000 (36%) of roughly 5,500 compounds were called active. Another 18% or so got no clear call; they are omitted. Rule as the data show it: active = normalized growth mostly below about 0.91 (no sharp cut-off); inconclusive = no clear call, values can overlap the other calls; inactive = mostly above about 0.92. The list shows a part of the results.

Assay: chemical genetic growth profiling, strain panel (AID 1159580);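 also: tested at 20 µM; growth read once vehicle control cultures reached saturation at 30 °C; 1 = growth at the plate median or of vehicle wells; lower values mean less growth of the strain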
Conditions: growth OD

Measured: normalized growth

CC(=O)Oc1ccc(Cl)c2cccnc12
active: S. cerevisiae deletion strains, locus YJL187C, strain SWE1, hits give low values 0.0588 | S. cerevisiae deletion strains, locus YJR043C, strain POL32, hits give low values 0.0605 | S. cerevisiae deletion strains, locus YJR075W, strain HOC1, hits give low values 0.0612 | S. cerevisiae deletion strains, locus YKL009W, strain mrt4, hits give low values 0.0837 | S. cerevisiae deletion strains, locus YKL068W, hits give low values 0.061 | S. cerevisiae deletion strains, locus YKL085W, strain MDH1 (second series), hits give low values 0.0554 | S. cerevisiae deletion strains, locus YKL085W, strain MDH1, hits give low values 0.0554 | S. cerevisiae deletion strains, locus YKL160W, strain elf1, hits give low values 0.058 | S. cerevisiae deletion strains, locus YKL190W, strain CNB1, hits give low values 0.0452 | S. cerevisiae deletion strains, locus YKR001C, strain vps1, hits give low values 0.0643 | S. cerevisiae deletion strains, locus YKR026C, strain gcn3, hits give low values 0.0619 | S. cerevisiae deletion strains, locus YKR091W, strain srl3, hits give low values 0.0618 | S. cerevisiae deletion strains, locus YLL001W, strain dnm1, hits give low values 0.0631 | S. cerevisiae deletion strains, locus YLL026W, hits give low values 0.0596 | S. cerevisiae deletion strains, locus YLL041C, strain sdh2, hits give low values 0.0561 | S. cerevisiae deletion strains, locus YLR027C, strain aat2, hits give low values 0.0554 | S. cerevisiae deletion strains, locus YLR039C, strain RIC1, hits give low values 0.0795 | S. cerevisiae deletion strains, locus YLR058C, strain SHM2, hits give low values 0.0497 | S. cerevisiae deletion strains, locus YLR102C, strain apc9, hits give low values 0.0628 | S. cerevisiae deletion strains, locus YLR221C, strain rsa3, hits give low values 0.061 | S. cerevisiae deletion strains, locus YLR258W, strain gsy2, hits give low values 0.0582 | S. cerevisiae deletion strains, locus YLR262C, strain YPT6 (second series), hits give low values 0.0745 | S. cerevisiae deletion strains, locus YLR262C, strain YPT6, hits give low values 0.0956 | S. cerevisiae deletion strains, locus YLR268W, strain sec22, hits give low values 0.0707 | S. cerevisiae deletion strains, locus YLR320W, strain mms22, hits give low values 0.074 | S. cerevisiae deletion strains, locus YLR330W, strain CHS5, hits give low values 0.0507 | S. cerevisiae deletion strains, locus YLR342W, strain FKS1 (second series), hits give low values 0.0702 | S. cerevisiae deletion strains, locus YLR342W, strain FKS1, hits give low values 0.0632 | S. cerevisiae deletion strains, locus YLR357W, strain rsc2, hits give low values 0.13 | S. cerevisiae deletion strains, locus YLR370C, strain arc18, hits give low values 0.0627 | S. cerevisiae deletion strains, locus YLR371W, strain rom2, hits give low values 0.0668 | S. cerevisiae deletion strains, locus YLR384C, strain iki3, hits give low values 0.0595 | S. cerevisiae deletion strains, locus YLR418C, strain cdc73, hits give low values 0.101 | S. cerevisiae deletion strains, locus YML016C, strain PPZ1, hits give low values 0.0485 | S. cerevisiae deletion strains, locus YML032C, strain rad52, hits give low values 0.0749 | S. cerevisiae deletion strains, locus YML120C, strain ndi1, hits give low values 0.0578 | S. cerevisiae deletion strains, locus YML124C, strain tub3, hits give low values 0.0617 | S. cerevisiae deletion strains, locus YMR058W, strain fet3, hits give low values 0.0625 | S. cerevisiae deletion strains, locus YMR078C, strain ctf18, hits give low values 0.0737 | S. cerevisiae deletion strains, locus YMR125W, strain sto1, hits give low values 0.081 | S. cerevisiae deletion strains, locus YMR129W, hits give low values 0.0589 | S. cerevisiae deletion strains, locus YMR205C, strain PFK2, hits give low values 0.0841 | S. cerevisiae deletion strains, locus YMR223W, strain ubp8, hits give low values 0.069 | S. cerevisiae deletion strains, locus YMR231W, strain pep5, hits give low values 0.0641 | S. cerevisiae deletion strains, locus YMR307W, strain GAS1, hits give low values 0.122 | S. cerevisiae deletion strains, locus YNL067W, strain RPL9B, hits give low values 0.0485 | S. cerevisiae deletion strains, locus YNL071W, strain lat1, hits give low values 0.0618 | S. cerevisiae deletion strains, locus YNL153C, strain GIM3, hits give low values 0.048 | S. cerevisiae deletion strains, locus YNL209W, strain ssb2, hits give low values 0.0585 | S. cerevisiae deletion strains, locus YNL233W, strain BNI4, hits give low values 0.0581 | S. cerevisiae deletion strains, locus YNL248C, strain rpa49, hits give low values 0.0904 | S. cerevisiae deletion strains, locus YNL250W, strain rad50, hits give low values 0.127 | S. cerevisiae deletion strains, locus YNL271C, strain bni1, hits give low values 0.0631 | S. cerevisiae deletion strains, locus YNL298W, strain CLA4, hits give low values 0.0622 | S. cerevisiae deletion strains, locus YNL307C, strain MCK1, hits give low values 0.0688 | S. cerevisiae deletion strains, locus YNL322C, strain KRE1 (second series), hits give low values 0.0653 | S. cerevisiae deletion strains, locus YNR049C, strain mso1, hits give low values 0.06 | S. cerevisiae deletion strains, locus YNR052C, strain pop2, hits give low values 0.0622 | S. cerevisiae deletion strains, locus YOL147C, strain pex11, hits give low values 0.0595 | S. cerevisiae deletion strains, locus YOR001W, strain rrp6, hits give low values 0.0713 | S. cerevisiae deletion strains, locus YOR061W, strain CKA2, hits give low values 0.0492 | S. cerevisiae deletion strains, locus YOR069W, strain VPS5, hits give low values 0.0514 | S. cerevisiae deletion strains, locus YOR070C, strain gyp1, hits give low values 0.0596 | S. cerevisiae deletion strains, locus YOR080W, strain dia2, hits give low values 0.064 | S. cerevisiae deletion strains, locus YOR083W, strain WHI5, hits give low values 0.0594 | S. cerevisiae deletion strains, locus YOR106W, strain vam3, hits give low values 0.0646 | S. cerevisiae deletion strains, locus YOR136W, strain idh2, hits give low values 0.0755 | S. cerevisiae deletion strains, locus YOR144C, strain elg1, hits give low values 0.0602 | S. cerevisiae deletion strains, locus YOR184W, strain ser1, hits give low values 0.0785 | S. cerevisiae deletion strains, locus YOR265W, strain rbl2, hits give low values 0.0601 | S. cerevisiae deletion strains, locus YOR270C, strain vph1, hits give low values 0.104 | S. cerevisiae deletion strains, locus YOR290C, strain snf2, hits give low values 0.0601 | S. cerevisiae deletion strains, locus YOR316C, strain cot1, hits give low values 0.0595 | S. cerevisiae deletion strains, locus YPL051W, strain arl3, hits give low values 0.0618 | S. cerevisiae deletion strains, locus YPL055C, strain LGE1, hits give low values 0.0661 | S. cerevisiae deletion strains, locus YPL078C, strain atp4, hits give low values 0.0648 | S. cerevisiae deletion strains, locus YPL106C, strain sse1, hits give low values 0.0984 | S. cerevisiae deletion strains, locus YPL240C, strain hsp82, hits give low values 0.0604 | S. cerevisiae deletion strains, locus YPL241C, strain CIN2, hits give low values 0.0494 | S. cerevisiae deletion strains, locus YPR119W, strain clb2, hits give low values 0.0672 | S. cerevisiae deletion strains, locus YPR141C, strain kar3, hits give low values 0.0666 | S. cerevisiae deletion strains, locus YPR163C, strain tif3, hits give low values 0.0706 | S. cerevisiae deletion strains, locus YPR167C, strain met16, hits give low values 0.0624 | S. cerevisiae deletion strains, strain wtn01, hits give low values 0.0713 | S. cerevisiae strains, strain wild type, hits give low values 0.0465
inactive: S. cerevisiae deletion strains, locus YOL012C, strain htz1 0.23
